PubChem BioAssay (Tox21)
Records with an inconclusive call do not appear. Values without a mark were called inactive. Active and inactive are the calls of the source. Calls come from the whole dose curve; as a rule, active = well fitted curve in the direction sought with a large enough effect in the repeat runs; inconclusive = weak or mixed curves; inactive = no such curve, though single readings can be large; an effect the other way counts as inactive or inconclusive.

Experiment: qHTS RealTime-Glo MT Cell Viability Assay in HEK293 cells - 8 hour (AID 1224887); note: nearly all actives have a fitted effect of over 50% in size; for activity change, negative = cytotoxicity: top concentration of the series differs between compounds
Settings: RealTime-Glo luminescence; series mostly up to 76.8 µM; activity change, negative = cytotoxicity: at the top concentration
How it was run: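 Tox21 screen in HEK293 using RealTime-Glo MT chemistry, with cells and reagent co-dispensed. Luminescence proportional to viable cell number was captured at intervals during 40 h compound exposure at 37 C.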
% is set by controls: 0 for no effect and ±100 for the full control effect; potency is the fitted concentration of half-maximal effect.

SMILES | Potency | activity change, negative = cytotoxicity
O[C@@H](CNC[C@H](O)[C@H]1CCc2cc(F)ccc2O1)[C@@H]1CCc2cc(F)ccc2O1 | 21.3 µM (active) | 
Cc1c[nH]c2ccccc12 |  | 4.66% [at 35.3 µM]
Cc1ccc2c(c1[N+](=O)[O-])C(=O)c1ccccc1C2=O |  | -20.5% [at 35.3 µM]
CC(=O)OCC(=O)[C@@]1(OC(C)=O)[C@@H](C)C[C@H]2[C@@H]3C[C@H](F)C4=CC(=O)C=C[C@]4(C)[C@@]3(F)[C@@H](O)C[C@@]21C |  | -1.72% [at 35.3 µM]
O=C(O)c1cc(Cl)cc(Cl)c1O |  | -8.58%
CCN(Cc1cccc(S(=O)(=O)O)c1)c1ccc(C(=C2C=CC(=[N+](CC)Cc3cccc(S(=O)(=O)O)c3)C=C2)c2ccc(O)cc2S(=O)(=O)[O-])cc1 |  | 2.52% [at 35.3 µM]
COC(CC(C)CCCC(C)(C)O)OC (configuration not stated) |  | -3.07%
Oc1cccc2[nH]ccc12 |  | 5% [at 35.3 µM]
CCN(CC)CC(=O)Nc1c(C)cccc1C(=O)OC |  | 3.6% [at 35.3 µM]
CCN(CC)CCNC(=O)c1cc(Cl)c(N)cc1OC |  | -2.23% [at 35.3 µM]
CCCCOC(=O)CCCCC(=O)OCCCC |  | -1.8%
CCN(CC)c1cccc(O)c1 |  | 4.27%
O=C(c1ccccc1)C1CCC1 |  | 4.66%

Experiment: A CellTox Green Cytotoxicity Assay to monitor cytotoxicity in HEK293 cells - 16 hour (AID 1224888); note: nearly all actives have a fitted effect of over 35% in size
Settings: CellTox Green fluorescence; series mostly up to 76.8 µM; activity change: at the top concentration
How it was run: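 Seeding of HEK293 cells together with cytotoxicity dye preceded a 5 h incubation at 37 C/5% CO2. Test compounds in DMSO were then added and fluorescence monitored across 40 h.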

SMILES | activity change | Potency
CC(=O)OCCC(C)CC(C)(C)C (configuration not stated) | -0.236% | 
ClC1=C(Cl)C1(Cl)Cl | -8.48% | 
O=C(O)CN1C(=O)c2cccc3cccc(c23)C1=O | 5.15% [at 35.3 µM, stronger effect = higher value] | 
CCCCCCCC/C=C\CCCCCCCC(=O)OCCO | -0.454% | 
CS(=O)(=O)c1ccc([C@@H](C[C@H]2CCC(=O)C2)C(=O)Nc2cnccn2)cc1Cl | -12.7% | 
Cc1ccc2nc(N)[nH]c(=O)c2c1Sc1ccncc1 | -4.32% [at 35.3 µM, stronger effect = higher value] | 
CC(C)Cc1ccc(CC(=O)O)cc1 |  | 9.52 µM (active)
COc1cc(NCc2ccc3nc(N)nc(N)c3c2C)cc(OC)c1OC | 3.75% [at 35.3 µM, stronger effect = higher value] | 
CCCCCCCCCCCCCCCCCC(=O)OCC(CC)CCCC (configuration not stated) | -8.19% | 
CC12CC3CC(C)(C1)CC(N)(C3)C2 | 0.403% [at 35.3 µM, stronger effect = higher value] | 
CC/C=C\C/C=C\C/C=C\CCCCCCCC(=O)OCC | -12.5% | 
CN1CCCN(C(c2ccccc2)c2ccc(Cl)cc2)CC1 (configuration not stated) | 28.7% [at 35.3 µM, stronger effect = higher value] | 
O=C(O)c1cccc(C[C@@H]2COc3ccc(OCc4nc5cc(F)ccc5s4)cc3[C@@H]2O)c1 | 2.03% | 
Cc1ccc(N(CCO)CCO)cc1 | 0.34% | 
CC1CCC(C(C)CS)CC1S (configuration not stated) |  | 49 µM (active)
COC(=O)CC(C(C)=O)C(=O)OC (configuration not stated) | -5.11% | 
O[C@@H](CNC[C@H](O)[C@H]1CCc2cc(F)ccc2O1)[C@@H]1CCc2cc(F)ccc2O1 |  | 26.8 µM (active)

SMILES | activity change | Potency
Cc1c[nH]c2ccccc12 | 14.9% [at 35.3 µM, stronger effect = higher value] | 
COc1ccc(C)cc1 | 1.09% | 
COc1ccc(/C=C/C(=O)c2ccc(OC)cc2OC)cc1 | -13.4% [at 35.3 µM, stronger effect = higher value] | 
Cc1ccc2c(c1[N+](=O)[O-])C(=O)c1ccccc1C2=O | 1.99% [at 35.3 µM, stronger effect = higher value] | 
CC(C)(C)NCC(O)COc1cccc2c1C[C@H](O)[C@H](O)C2 (some centres not stated) | 0.218% [at 35.3 µM, stronger effect = higher value] | 
CC(=O)OCC(=O)[C@@]1(OC(C)=O)[C@@H](C)C[C@H]2[C@@H]3C[C@H](F)C4=CC(=O)C=C[C@]4(C)[C@@]3(F)[C@@H](O)C[C@@]21C | -1.48% [at 35.3 µM, stronger effect = higher value] | 
O=C(O)c1cc(Cl)cc(Cl)c1O | 1.06% | 
CCOC(=O)Oc1ccc(CCNC(=O)[C@H](CCSC)NC(C)=O)cc1OC(=O)OCC | 1.16% [at 35.3 µM, stronger effect = higher value] | 
CCN(Cc1cccc(S(=O)(=O)O)c1)c1ccc(C(=C2C=CC(=[N+](CC)Cc3cccc(S(=O)(=O)O)c3)C=C2)c2ccc(O)cc2S(=O)(=O)[O-])cc1 | -0.406% [at 35.3 µM, stronger effect = higher value] | 
COC(CC(C)CCCC(C)(C)O)OC (configuration not stated) | -0.781% | 
Oc1cccc2[nH]ccc12 | 0.98% [at 35.3 µM, stronger effect = higher value] | 
CCN(CC)CC(=O)Nc1c(C)cccc1C(=O)OC | -1.76% [at 35.3 µM, stronger effect = higher value] | 
CCN(CC)CCNC(=O)c1cc(Cl)c(N)cc1OC | 1.15% [at 35.3 µM, stronger effect = higher value] | 
CCCCOC(=O)CCCCC(=O)OCCCC | 7.88% | 
CCN(CC)c1cccc(O)c1 | 1.64% | 
CC1=CC[C@@]23C[C@@H]1C(C)(C)[C@@H]2CC[C@H]3C | 17.8% | 
O=C(c1ccccc1)C1CCC1 |  | 27.5 µM (active)
